High-throughput results (PubChem)
TEAD-YAP inh: TEAD-YAP interaction inhibition; HEK-TIYL cells, TEAD-Gal4/YAP UAS-luciferase luminescence; inhibition, % at 9.12 µM; 640,000 compounds, 1.4% hits; in the data active = inhibition above about 32%;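 note: 0% = median of test compound wells and 100% = reference inhibitor wells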
FBW7 act: human FBW7 E3 ligase activation, primary screen; 650,000 compounds, 0.13% hits; AlphaScreen FBW7–phospho-cyclin E peptide binding, activator screen; Q969H0; normalized activity (activation), % at 26.1 µM; AID 1259310; in the data active = normalized activity above about 1.9%;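 note: purified mutant Fbw7 with reduced substrate affinity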
GPR151 activ: human GPR151 activation | Q8TDV0 | PathHunter beta-arrestin GPR151 cells, luminescence | activation, % at 11.2 µM | 650,000 compounds, 1% hits; in the data active = activation above about 4.9%;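 note: 0% = median of compound wells and 100% = cells with positive control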
MITF inh: human MITF inhibition, primary screen. AlphaScreen MITF homodimerization, bead proximity signal. 650,000 compounds, 0.91% hits. O75030. inhibition, % at 2.6 µM; in the data active = inhibition above about 50%;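 note: 0% = vehicle wells with protein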
Target sequence (O75030 whole entry, looked up): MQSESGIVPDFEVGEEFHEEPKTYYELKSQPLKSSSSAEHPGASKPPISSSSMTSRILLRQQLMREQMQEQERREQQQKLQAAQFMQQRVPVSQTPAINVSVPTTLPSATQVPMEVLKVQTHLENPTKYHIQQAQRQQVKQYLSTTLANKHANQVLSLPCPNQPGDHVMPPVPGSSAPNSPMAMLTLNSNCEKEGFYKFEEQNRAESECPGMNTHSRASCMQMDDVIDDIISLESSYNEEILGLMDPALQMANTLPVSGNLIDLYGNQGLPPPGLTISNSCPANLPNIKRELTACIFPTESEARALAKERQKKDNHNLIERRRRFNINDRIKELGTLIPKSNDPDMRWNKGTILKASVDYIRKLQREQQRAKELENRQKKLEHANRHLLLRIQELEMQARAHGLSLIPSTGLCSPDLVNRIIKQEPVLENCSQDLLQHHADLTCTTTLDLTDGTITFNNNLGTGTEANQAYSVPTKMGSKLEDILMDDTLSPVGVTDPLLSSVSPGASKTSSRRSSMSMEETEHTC
Active calls of the source: *; . = no result shown. A selection: hits, their analogues and other compounds. The true share with any hit is near 3.5%.

SMILES | TEAD-YAP inh | FBW7 act | GPR151 activ | MITF inh
Fc1ccc(CNc2ncnc3c2c(-c2ccccc2)cn3-c2cccc(C(F)(F)F)c2)cc1 | -1 | 0 | 2 | 5
Cc1oc2c(c1C(=O)N1CCCC1)C(=O)c1ccccc1C2=O | 54* | 0 | -1 | 16
Cc1ccc(C(NC(=O)c2ccccc2)c2ccc3cccnc3c2O)cc1 (centres undefined) | 24 | 0 | -1 | 6
CCCNc1nc(Nc2nccc3ccccc23)nc2c1ncn2-c1ccsc1 | 65* | 0 | 0 | 9
CC(=O)c1c(C)[nH]c(C(=O)NCCC23CC4CC(CC(C4)C2)C3)c1C | -33 | 0 | 0 | 0
O=C(/C=C/c1ccc2c(c1)OCO2)Nc1ccccc1C(=O)O | 47* | 0 | -7 | 20
CN(C)c1ccc(N2C(=O)CSC2=S)cc1 | 6 | 0 | 0 | 54*
CC(C)c1ccccc1OCC(=O)NN1C(=O)c2ccccc2C1=O | 34* | 0 | 0 | 8
COc1ccccc1N1CCN(Cc2ccco2)CC1 | -5 | 0 | -1 | 32
O=C(CNC1CC1)Nc1ccc(CN2CCCCC2)cc1 | -3 | 0 | 0 | 18
O=C(Nc1cccc(C(F)(F)F)c1)c1cc([N+](=O)[O-])ccc1N1CCOCC1 | 2 | 0 | 0 | 3
CSc1nn(C)c2nc3ccccc3n12 | 0 | 0 | -2 | 12
CCOc1ccc(C(=O)Nc2ccc(NC(=O)c3ccc(C(C)(C)C)cc3)cc2)cc1Br | 5 | 0 | -1 | 4
Cc1ccc(C2Nc3ccc(C(=O)c4ccccc4)cc3NC3=C2C(=O)CCC3)cc1 (centres undefined) | 41* | 0 | -1 | -2
CCC(=O)Oc1ccc(C(=O)Nc2ccc(N(C)C)cc2)cc1 | 38* | 0 | -1 | -9
COc1ccc(CN2CCN(c3ccccn3)CC2)cc1O | 4 | 0 | -1 | 49
O=C(Nc1ccc(Oc2ccccc2)cc1)c1ccc(F)c(S(=O)(=O)NCc2ccccc2Cl)c1 | 41* | 0 | 1 | 1
CC(=O)Oc1ccc2cc(-c3ccc4c(c3)OCCO4)c(=O)oc2c1 | 63* | 0 | -4 | 10
COc1ccccc1-c1nc2sc3c(c2c(=O)o1)CCCC3 | 68* | 0 | 3 | -3
CCOc1ccc(N(C(C)C(=O)Nc2cc(C)ccc2OC)S(C)(=O)=O)cc1 (centres undefined) | 47* | 0 | 0 | -12
CCN(CC)CCNc1ccc(CO)c2sc3ccccc3c(=O)c12 | 34* | 0 | 2 | 12
Oc1ccccc1-c1ccc2c(-c3ccc(N4CCNCC4)cc3)[nH]nc2n1 | 61* | 0 | 1 | 8
Cc1ccc(C(=O)N/N=C/c2ccc([N+](=O)[O-])o2)cc1 | 40* | 0 | 1 | -1
CCCCCCCC(=O)NNC(=O)c1ccco1 | 2 | 0 | 1 | 11
Cc1ccc(S(=O)(=O)N2C(=O)CCC2c2nc(-c3ccccn3)no2)cc1 (centres undefined) | 39* | 0 | 0 | 5
SMILES | TEAD-YAP inh | FBW7 act | GPR151 activ | MITF inh
Fc1cccc(/C=N/Nc2ncnc3nc[nH]c23)c1 | 9 | 0 | -7 | 9
Clc1cccc(N2CCN(Cc3ccco3)CC2)c1 | -13 | 0 | -1 | 22
O=C(Nc1cnc2ccccc2c1)c1ccc([N+](=O)[O-])cc1Cl | 49* | 0 | -4 | 1
CCN(CC)C(=O)C1CCCN(c2nc(NCCCN3CCCC3=O)c3ncn(-c4ccccc4)c3n2)C1 (centres undefined) | 36* | 0 | 3 | 8
CCC(C)(C)NC(=O)C(c1cccc(OC)c1)N(C(=O)c1csnn1)C1CCCC1 (centres undefined) | -6 | 0 | 0 | -5
c1ccc2sc(N3CCN(C4CCCCC4)CC3)nc2c1 | 69* | 0 | 0 | 7
O=C1CC(N2CCN(C3CC(=O)N(c4cccc(Br)c4)C3=O)CC2)C(=O)N1c1cccc(Br)c1 (centres undefined) | 16 | 0 | 1 | 7
Cc1ccc(C(=O)NC(Cc2c[nH]c3ccccc23)C(=O)O)cc1 (centres undefined) | -4 | 0 | -1 | -2
COc1ccc(N(C(C)C(=O)Nc2cc([N+](=O)[O-])ccc2OC)S(C)(=O)=O)cc1 (centres undefined) | 51* | 0 | 0 | 1
COc1ccc(-c2noc(Nc3ccc(C(C)C)cc3)n2)cc1 | -11 | 1 | -1 | 15
CCC(CO)Nc1ccc2ncc(-c3cccc(OC)c3)n2n1 (centres undefined) | 57* | -1 | -1 | 8
O=[N+]([O-])c1cccc(CN2CCC(N3CCN(Cc4ccccc4)CC3)CC2)c1 | -6 | 0 | -1 | 23
CCOC(=O)c1ccccc1NC(=O)CSc1nncc(=O)n1N | -4 | 0 | 1 | 10
O=C(Nc1ccc2c(c1)CN(S(=O)(=O)c1cccnc1)CC2)c1ccccc1Cl | 46* | 0 | 3 | -6
